VACV Venus inh: inhibitors of vaccinia virus (Venus reporter); 330,000 tested, 0.46% active; Vaccinia virus Venus reporter expression, fluorescence; Potency, µM (series often up to 36.5 µM), hits mostly inhibitors; AID 720580; calls by dose curve; tested in A549 cells; note: nearly all actives have a fitted effect of over 30% in size
Lassa entry inh: blocks Lassa virus binding to or entry into cells. AID 540256. Lassa virus pseudotype entry inhibition, cell reporter. Potency, µM (top dose mostly 37.9 µM), hits mostly inhibitors. 300,000 tested, 1.2% active; calls by dose curve; tested in HEK293 cells; note: nearly all actives have a fitted effect of over 50% in size
HCMV inh: blocks human cytomegalovirus replication | HFF cells, HCMV-luciferase reporter, 72 h; stronger effect = lower value | activity change, negative = inhibition, % at 57.5 µM | 410,000 tested, 4.5% active | AID 1259415; in the data active = activity change below about -60%; inconclusive = no clear call, values can overlap the other calls; inactive = above about -39%
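Two-dose cell screen: HFF monolayers treated with compounds and infected with luciferase-expressing HCMV at 1 PFU/cell, 72 h at 37C, then lysed for luciferase measurement.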
MARV entry inh: blocks Marburg virus binding to or entry into cells. Marburg virus pseudotyped entry inhibition, cell reporter. Potency, µM (doses to about 37.8 µM), hits mostly inhibitors. 300,000 tested, 1.8% active. AID 540276; calls by dose curve; tested in HEK293 cells
FMDV antiviral: antivirals against foot and mouth disease virus; AID 1159524; Potency, µM (titrated, usually from 57.9 µM), hits mostly inhibitors; 410,000 tested, 1.2% active; FMDV antiviral cell-based qHTS; calls by dose curve; tested in HEK293T cells; note: read-out not given here; nearly all actives have a fitted effect of over 45% in size
Vaccinia mCherry: vaccinia inhibition (mCherry reporter); AID 720579; Vaccinia virus mCherry reporter infection, fluorescence; Potency, µM (doses to about 36.5 µM), hits mostly inhibitors; 310,000 tested, 0.63% active; calls by dose curve; tested in A549 cells; note: nearly all actives have a fitted effect of over 35% in size
Numbers stand for hits. This is a sample that favours compounds with a hit; in the whole collection about 6.5% have one here.

Cc1cc(=O)n(CC(=O)N2CCN(c3ccc(F)cc3)CC2)c2c1c(C)nn2C was read as VACV Venus inh inactive, Lassa entry inh inconclusive, HCMV inh inactive, FMDV antiviral 28µM and Vaccinia mCherry inactive.
`CCOc1cc(C(c2c(C)[nH]n(-c3ccccc3)c2=O)c2c(C)[nH]n(-c3ccccc3)c2=O)ccc1O` gave VACV Venus inh inactive, Lassa entry inh inactive, HCMV inh -105.1, FMDV antiviral inconclusive and Vaccinia mCherry inactive.
`COc1ccc(C(=O)/C=C/C(=O)N(CC(=O)NC2CCCCC2)Cc2cccs2)c(O)c1` gave HCMV inh -100 and FMDV antiviral 6.3µM.
For CC[C@H](CO)Oc1cc(NCc2cccc(N)c2)c2ncn(C(C)C)c2c1 the results were VACV Venus inh inactive, HCMV inh inactive, FMDV antiviral inactive and Vaccinia mCherry inactive.
Cc1ccc(-n2c(=O)c3c(c4cc(C)ccc4n3C)n(CC(=O)Nc3ccc(F)cc3)c2=O)cc1 was read as VACV Venus inh inactive, Lassa entry inh inactive, HCMV inh -75.1, FMDV antiviral inactive and Vaccinia mCherry inactive.
COc1ccc(N2CCN(C(=O)c3ccc(CS(=O)c4cccc(Cl)c4)o3)CC2)cc1 (stereo not drawn) was read as VACV Venus inh inactive, HCMV inh -73.1, FMDV antiviral inconclusive and Vaccinia mCherry inactive.
For COc1ccc(Oc2c(Cl)cnn(-c3ccc(Cl)c(Cl)c3)c2=O)cc1 the results were VACV Venus inh inactive, Lassa entry inh inconclusive, HCMV inh inactive, MARV entry inh inconclusive and FMDV antiviral 28µM.
CCCn1nc(-c2ccccc2)c2nc3ccccc3nc21 was read as VACV Venus inh inactive, Lassa entry inh inactive, HCMV inh inactive, MARV entry inh inactive and FMDV antiviral inactive.
COc1ccc(N(C(=O)c2cc3ccccc3oc2=O)C2C=CS(=O)(=O)C2)c(OC)c1 (stereo not drawn) was read as VACV Venus inh inactive, Lassa entry inh inactive, HCMV inh -61, MARV entry inh inconclusive, FMDV antiviral inactive and Vaccinia mCherry inactive.
`Nc1nc(N)c2cc([N+](=O)[O-])ccc2n1` gave VACV Venus inh inactive, Lassa entry inh inactive, HCMV inh inactive, MARV entry inh inactive, FMDV antiviral inactive and Vaccinia mCherry inconclusive.
Screening Cc1nc2c(c(C)c1CCC(=O)Nc1ccc(F)cc1)c(=O)n(C)c(=O)n2C returned VACV Venus inh inactive, Lassa entry inh inactive, HCMV inh inactive, MARV entry inh inactive, FMDV antiviral inactive and Vaccinia mCherry inactive.
`CN(C)CCNC(=O)c1ccc2nc(Cc3ccccc3)oc2c1` gave VACV Venus inh inactive, Lassa entry inh inactive, HCMV inh inactive, FMDV antiviral inactive and Vaccinia mCherry inactive.
For Cc1cc(NC(=O)CSc2nnc(-c3ccccc3)n2C)no1 the results were VACV Venus inh inactive, Lassa entry inh inactive, HCMV inh inactive, MARV entry inh inactive, FMDV antiviral inactive and Vaccinia mCherry inactive.
CCCCn1c(=N)n(CCCOc2ccc(F)cc2)c2ccccc21 was read as VACV Venus inh inconclusive, Lassa entry inh inconclusive, HCMV inh -67, MARV entry inh 10µM, FMDV antiviral inconclusive and Vaccinia mCherry inconclusive.
Screening CCn1c(COc2ccc(C)cc2)nnc1SCc1nc2ccccc2[nH]1 returned Lassa entry inh inactive, HCMV inh -65, MARV entry inh inconclusive and FMDV antiviral inconclusive.
O=C(Nc1ccc(S(=O)(=O)N2CCN(Cc3ccccc3)CC2)cc1)c1cnccn1 was read as Lassa entry inh inconclusive, HCMV inh -85.9, MARV entry inh inconclusive and FMDV antiviral inconclusive.
`COc1ccc(OC)c(CN2CCCC(c3nc(C)ncc3-c3ccc(F)cc3)C2)c1` (stereo not drawn) gave VACV Venus inh inactive, FMDV antiviral inactive and Vaccinia mCherry inactive.
O=C1NC(=O)C(=Cc2ccc(-c3ccc(Cl)cc3)o2)C(=O)N1 was read as VACV Venus inh inconclusive, FMDV antiviral 32µM and Vaccinia mCherry inactive.
O=C(c1ccc(Cl)cc1)N1CCN(c2ccnc3cc(Cl)ccc23)CC1 was read as VACV Venus inh inactive, Lassa entry inh inconclusive, HCMV inh inconclusive, MARV entry inh inconclusive, FMDV antiviral 28.2µM and Vaccinia mCherry inconclusive.
Cc1sc(-c2cc3c([nH]c2=O)CC(c2ccccc2)CC3=O)nc1-c1ccc(Cl)cc1 (stereo not drawn) was read as VACV Venus inh inactive, Lassa entry inh inactive, HCMV inh inactive, MARV entry inh inactive, FMDV antiviral inactive and Vaccinia mCherry inactive.
